Measurements from PubChem BioAssay AID1662 (Broad Institute, 2009).
Among all 300,000 compounds or so, about 4,000 (1.3%) were called active. The sample as a whole holds a higher share of actives than the screen did. Unmarked numbers belong to inactive results.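 How the source made its calls: active means mean replicate score, as percent of positive control median, at least 50; inconclusive means mean below 50 but one replicate at or above 50; inactive means mean and every replicate below 50.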

Assay: S. pyogenes SKKanGAS growth inhibitors in kanamycin, primary screen, streptokinase expression inhibitor project, SKKanGAS strain, BacTiter-Glo luminescence (AID 1662);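 further: strain carries kanamycin resistance gene driven by streptokinase promoter and grows in 40 µg/ml kanamycin; loss of luminescence reflects streptokinase promoter inhibition or plain growth inhibition; 0% = median of DMSO wells and 100% = positive control at its reference dose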
Details: 6 h, at 7.5 µM, stronger effect = higher value
With `COc1cccc(CNC(=O)Cc2csc(Nc3nc(=S)[nH]c4ccccc34)n2)c1` the inhibition was 5.91%. Compound `COc1cc(C(=O)OC(C)C(=O)NCC2CCCCC2)cc(NC(=O)c2ccco2)c1OC` (stereo not given) has an inhibition of -4.57%. For `CCOC(=O)c1ccc(Nc2cc3ccccc3c(=O)[nH]2)cc1`, the inhibition was 3.57%. `Cc1cc(OC(C)C(=O)NC2CC(C)(C)NC(C)(C)C2)c2c(C)cc(=O)oc2c1` (stereo not given) gave an inhibition of 2.79%. In the case of `Cc1ccc(S(=O)(=O)N2CCOCC2)cc1C(=O)Nc1ccccc1N1CCCC1`, the inhibition is reported as -4.42%. In the case of `CCOC(=O)c1ccccc1NS(=O)(=O)c1c(C)nc2sccn2c1=O`, the inhibition is reported as -2.29%. Work on `Cc1noc(NS(=O)(=O)c2ccc(NC(=O)c3oc4ccc(F)cc4c3C)cc2)c1C` yielded an inhibition of 25.3%. For `Cn1ccc(NC(=O)Nc2ccc(Cl)cc2)n1`, the inhibition was -3.73%. `CS(=O)(=O)c1ccc(Cl)c(NC(=O)Nc2ccccc2)c1` gave an inhibition of -0.376%. Work on `O=C(CSc1nc2ccccc2c(=O)[nH]1)Nc1nc(-c2ccc(Br)cc2)cs1` yielded an inhibition of 4.78%. `COc1ccc2nc(NC(=O)c3ccc(Br)s3)sc2c1` gave an inhibition of 38.2%. `Cc1ccccc1NC(=O)C1CCCN(C(=O)NCc2ccccc2)C1` (stereo not given) showed an inhibition of -1.35%. For `CC(C)(C)N1C(=O)[C@H]2[C@@H](c3ccc(Br)cc3)N3C(=O)N(c4cccc(Cl)c4)C(=O)[C@@]3(C)[C@H]2C1=O`, the inhibition was -0.18%. With `CCc1ccc2nc3sc(C(=O)Nc4nnc(CC)s4)c(N)c3cc2c1` the inhibition was 95.3% (active). For `CCCCCCCCCCCCN1[C@@H](CC(C)=O)c2cc(F)cc(F)c2S1(=O)=O`, the inhibition was 18.6%. `COc1ccc(/C=C/C(=O)c2ccc(NS(=O)(=O)c3ccc(C)cc3)cc2)cc1O` showed an inhibition of 31.2%. In the case of `COC(=O)C1[C@H]2SC(C)(C)C(C(=O)OC)N2C(=O)N1Cc1nc2ccccc2s1` (stereo not given in full), the inhibition is reported as 6.63%. Work on `Clc1nc(NC2CCCC2)nc(N2CCOCC2)n1` yielded an inhibition of 3.5%. For `Cc1ccc(S(=O)(=O)c2c(COC(=O)c3cccc(Cl)c3)c(-c3ccccc3)nn2C)cc1`, the inhibition was -28.6%. In the case of `CCCCCCCCCCCCC(NC(C)=O)(C(=O)OCC)C(=O)OCC`, the inhibition is reported as 61.2% (active). For `O=C(O)CCn1cc(/C=C/C(=O)c2ccc(Cl)cc2)c(-c2cccc(Br)c2)n1`, the inhibition was 63.3% (active). In the case of `CCOC(=O)C(C)n1cnc2sc(C)c(C)c2c1=O` (stereo not given), the inhibition is reported as 2.1%. For `Cc1ccsc1C(=O)OCC(=O)c1cc2ccccc2o1`, the inhibition was 49.9% (active). Work on `Cc1ccccc1N1CCN(C2CCCN(C(=O)c3ocnc3C)C2)CC1` (stereo not given) yielded an inhibition of -0.706%. `Cc1cc(C)cc(N(CCC#N)C(=O)CN2C(=O)NC3(CCCC3)C2=O)c1` gave an inhibition of -1.7%. With `COc1cccc(N2CC(NS(=O)(=O)c3ccc(Cl)cc3)CC2=O)c1` (stereo not given) the inhibition was 3.83%. Work on `CCn1c(N)c(Br)c(=O)[nH]c1=O` yielded an inhibition of 0.526%. With `CCOC(=O)C1=C(c2ccc(OC)cc2)C(=O)c2ccccc2C1=O` the inhibition was 54.9% (active). For `COc1cc(N/C=C2\CC(=O)NC(C)=C2C#N)cc(OC)c1OC`, the inhibition was -0.282%. `CCOCCCNC(=S)N1CCC(NC(=O)C2CCCCC2)CC1` gave an inhibition of -0.571%. In the case of `C/C(=N\NC(=O)c1cccc([N+](=O)[O-])c1)c1cccnc1`, the inhibition is reported as -2.34%. For `O=C(Cn1cnc2ccccc21)Nc1ccccc1-c1ccccc1`, the inhibition was 0.579%. Work on `COc1cccc(N(C(=O)c2snc(C(N)=O)c2N)C(C(=O)NCC2CCCO2)c2c[nH]c3ccccc23)c1` (stereo not given) yielded an inhibition of 3.94%. With `Cc1cc(N=Nc2ccc3ccccc3c2)ccc1O` the inhibition was 81.9% (active). `CC1COc2ccccc2N1C(=O)c1ccc(F)cc1` (stereo not given) showed an inhibition of 0.0101%. In the case of `O=C(NCc1nnc(SCC(=O)N2CCCc3ccccc32)o1)c1ccccc1F`, the inhibition is reported as 3.7%. `Cc1cccc(-n2nc3c(c2NC(=O)c2cc4ccccc4o2)CS(=O)(=O)C3)c1` showed an inhibition of 1.09%. Work on `CC(=O)N/C(=N/c1nc(C)cc(C)n1)Nc1ccc(F)cc1F` yielded an inhibition of -6.21%. In the case of `Cc1[nH]n(-c2cccc(Cl)c2)c(=O)c1/C=N/n1c(C)nc2ccccc2c1=O`, the inhibition is reported as 79.2% (active). With `O=C(Nc1ccccc1F)c1ccccc1-c1ccc(C(F)(F)F)cc1` the inhibition was -10.9%. For `O=C(Nc1ccc2ccccc2c1)/C(=C/c1cccc(Br)c1)NC(=O)c1ccco1`, the inhibition was 14.5%. With `CCN(CC)C(=O)CS(=O)CC(=O)Nc1cc(OCCOC)c(Cl)cc1Cl` (stereo not given) the inhibition was 0.17%. In the case of `CC(C)NC(=S)NN=C1CCCCCCCCCCC1`, the inhibition is reported as 63.8% (active). `CC(C)N1CCC(=NNc2ccc([N+](=O)[O-])cc2S(=O)(=O)N2CCOCC2)CC1` gave an inhibition of 17.1%. With `O=C(NCCc1ccccn1)c1cc(-c2ccc(Cl)cc2)nc2ccccc12` the inhibition was 1.78%. `CC1(C)Cc2c(sc(NC(=O)C(=O)NCC3CCCO3)c2C(=O)O)CO1` (stereo not given) showed an inhibition of 2.62%. With `CCOC(=O)c1cnc(-c2ccccc2)nc1Oc1ccc(C)cc1` the inhibition was 20.4%. In the case of `COc1ccccc1C(=O)NCCC(=O)NN1C(=O)NC2(CCCCC2)C1=O`, the inhibition is reported as -9.03%. With `CCN1CC(CN(C)Cc2nc(-c3ccc(Cl)cc3)no2)CC1=O` (stereo not given) the inhibition was 1.31%. With `CCc1ccc2c(c1)C1(NN=C(c3ccccc3)S1)C(=O)N2` (stereo not given) the inhibition was 96.7% (active). With `Cc1ccc(SCc2c(C(=O)N/N=C/c3cccnc3)nnn2-c2nonc2N)cc1` the inhibition was 3.15%. For `COC(=O)c1ccc(COc2ccc(/C=C/C(=O)c3ccc(OC)c(CSCC(=O)O)c3)cc2OC)cc1`, the inhibition was -12.5%. In the case of `CCc1ccc(N(CC(=O)NCc2cccnc2)S(=O)(=O)c2ccccc2)cc1`, the inhibition is reported as -18.2%. With `Cc1ccc(C(C)C)cc1OCC(=O)Nc1ccccc1N1CCCC1` the inhibition was 69.7% (active). In the case of `CCOc1ccc(-c2n[nH]c(C)c2-c2ccccn2)c(O)c1`, the inhibition is reported as -4.57%.
